This passage reports growth results from PubChem BioAssay (NCI).

About 83,000 compounds went through this panel and 20% of them were active in at least one assay; those are over-represented in the sample as a whole.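 For each line, cells grew in 96-well plates with the test compound present at a single concentration for 48 hours.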 A number with no mark means an inactive call. The source made the active and inactive calls. Rule for the calls: active = growth percent below 10; inactive = the rest.

The subject of the test is DU-145 prostate. In words: NCI-60 one-dose screen, 48 h (100 = growth as untreated, 0 = no growth, -100 = all killed). To be noted: 10 µM unless noted.
With `Cc1cccc(NC(=O)Nc2ccc(-c3ccc4c(c3)NC(=O)/C4=C\c3ccc[nH]3)cc2)c1`, the growth was 96.4%.
Then `Cc1cc2nc3c4cc(C=O)ccc4n(CCN(C)C)c3nc2cc1C`, with 0.0752% (active); and `c1ccc2c(-c3nccs3)c[nH]c2c1`, with 107%.
Then `COc1cc(NC(C)CCCNC(=O)CCC(=O)NCCCNCCCCCCCCCCNCCCNC(=O)CCC(=O)NCCCC(C)Nc2cc(OC)cc3cccnc23)c2ncccc2c1` (stereo not drawn), with 71.8% [8 µM]; and `O=C1c2ccc3c4c(ccc(c24)C(=O)N1CCCNCc1ccccc1)C(=O)N(CCCNCc1ccccc1)C3=O`, with -93.6% (active); and `COc1ccc(CNCCN2C(=O)c3ccc4c5c(ccc(c35)C2=O)C(=O)N(CCNCc2ccc(OC)c(OC)c2OC)C4=O)c(OC)c1OC`, with -41.7% (active).
With `CCN(CC)c1ccc(C(=O)c2ccccc2)cc1`, the growth was 102%.
The value for `COc1cc2c(c(O)c1Cl)C(=O)c1c(O)cc(C[C@H](C)O)cc1[C@H]2[C@H]1c2cc(C[C@H](C)O)cc(O)c2C(=O)c2c1cc(OC)c(Cl)c2O` was 23.8%.
The value for `Nc1c(C(=O)Nc2cccc3cnccc23)sc2nc3c(cc12)C(=O)CCC3` was 103%; that for `O=C(CCN1CCCC1)Nc1ccc2c(Nc3ccc(F)cc3)c3ccccc3nc2c1` was -46% (active); that for `COc1cc2c(cc1OC)C(=O)/C(=C/c1cc(C)c(O)c(C)c1)S2` was 25.3%.
The value for `CCCCCN1C=C/C(=C\C(=O)N(C)c2ccc(Oc3ccccc3)cc2)c2ccccc21` was 103%.
Take `C/C(=N\Nc1cc(C)nc2ccc(Br)cc12)c1ccc([N+](=O)[O-])cc1`: the growth was 64.8%.
As for `N/C(=N\C(N)=N\c1nc2ccccc2s1)c1ccnc(Br)c1`, the growth was 42.7%.
The value for `COc1cc(/C=N/NC(=O)c2cnn3c2NC(c2ccccc2)C3)ccc1Oc1ccccc1` (stereo not drawn) was 30.2%.
Regarding `COc1cc(-c2n/c(=C\c3c(O)[nH]c4ccc(Cl)cc34)cc3c2=Nc2ccccc2-3)ccc1F`, the growth is -36.4% (active).
Take `c1ccc2c(-c3c[nH]c4ccccc34)c3c(cc2c1)[nH]c1ccccc13`: the growth is 93.7%.
The value for `C=C(C)[C@@H]1CC[C@]2(CN)CC[C@]3(C)[C@H](CC[C@@H]4[C@@]5(C)CCCNC(C)(C)[C@@H]5CC[C@]43C)[C@@H]12` was -53.5% (active); that for `CCOC(=O)/C(C#N)=C1/NNC(=Nc2cccnc2)S1` was 105%; that for `O=C1c2ccc3c4c(ccc(c24)C(=O)N1CCCNCc1ccccc1Cl)C(=O)N(CCCNCc1ccccc1Cl)C3=O` was -86.5% (active).
The value for `CCN(CC)c1ccc(/C=N/NC(=O)CSc2nc3ccccc3c(=O)n2Cc2ccc(S(N)(=O)=O)cc2)c(O)c1` was 37.8%; that for `COc1cc(/C=C/c2cc(O)c(C(C)=O)c(O)c2)cc2c1O[C@]1(C)CC[C@@H](O)C(C)(C)[C@H]1C2` was 74.5%.
Regarding `O=C(CCN1CCCC1)Nc1ccc2c(NCCCc3ccccc3)c3ccccc3nc2c1`, the growth is -52.6% (active).
The value for `CCSCC1CC(O)(c2ccccc2)CC(c2ccc(F)cc2)O1` (stereo not drawn) was 9.94% (active); that for `N/C(=N\C(N)=N\c1nc2ccccc2s1)c1cnccn1` was 28.2%; that for `C#CCNC(=O)[C@]1(C)CC[C@]2(C)CC[C@@H]3C(=CC[C@H]4[C@@]3(C)CC[C@H]3C(C)(C)C(=O)CC[C@]43C)[C@@H]2C1` was 98.8%.
Then `CCc1ccc(CNc2ccc(N3CCOCC3)c(C(=O)O)c2)cc1`, with 105%; and `COc1ccc(/C=N/NC(=O)c2cnn3c2NC(c2ccccc2)C3)cc1OC` (stereo not drawn), with 81.1%; and `N#CC1=C(/N=C/c2ccccc2)Oc2c(ccc3ccccc23)C1c1ccc([N+](=O)[O-])cc1` (stereo not drawn), with 96%.
Then `O=C(Cc1ccccc1)NNc1nc(Cl)nc(N2CCN(C(c3ccccc3)c3ccccc3)CC2)n1`, with 110%.
For the compound `COC(=O)C1=C(C(=O)ON)[C@@H]2C=C[C@@]1([C@@H](Cc1ccccc1)Nc1ccccc1)O2`, the growth was 80%.
The value for `CCCOC(=O)N[C@H]1CCc2c(Cl)c(OC)c(OC)c(OC)c2-c2ccc(SC)c(=O)cc21` was 3.02% (active); that for `CCN(CC)CCCC(C)Nc1cc(O)cc2cccnc12` (stereo not drawn) was 113%.
The value for `O=C1c2ccc3c4c(ccc(c24)C(=O)N1CCCNCc1ccccc1F)C(=O)N(CCCNCc1ccccc1F)C3=O` was -91.9% (active); that for `CC1=CCC(OC(=O)C(C)(O)CCC(O)(C(=O)OC2(C)C=CC(O)(C(C)C)CC2)C(C)C)(C(C)C)CC1` (stereo not drawn) was 113%; that for `CCCCCCNC(=O)Nc1ccc2cc3ccc(NC(=O)NCCCCCC)cc3nc2c1` was 21.7%.
As for `C[C@H]1[C@H](C)CC[C@]2(C(=O)NCC#CCN3CCN(C)CC3)CC[C@]3(C)C(=CC[C@@H]4[C@@]5(C)Cc6c([nH]c7ccccc67)C(C)(C)[C@@H]5CC[C@]43C)[C@H]12`, the growth is 73.1%.
Then `O=C(/C=C(/C=C/c1coc2ccccc12)OB(F)F)/C=C/c1coc2ccccc12`, with 99.1%.
